From PubChem BioAssay
Only a selection was taken, and hits are over-represented in it overall.
HT1080 IDH1KD tx: toxicity to HT-1080 IDH1 knockdown cells (counter line) | actives 2% (n = 360,000) | HT-1080 IDH1 knockdown viability, ATP luminescence, 48 h | Potency, µM (titrated, usually from 46.1 µM), for the others: top-dose activity, negative = toxicity, actives largely listed as cytotoxic;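 also: potency is read from the fitted curve at half-maximal effect; 0% = DMSO wells and -100% = cell-free medium wells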
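% activity derives from luminescence (CellTiter-Glo), normalised to DMSO and no-cell wells. HT-1080-IDH1KD cells, 750/well, had 48 h compound exposure at 37 °C.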
ALOX12 inh: ALOX12 (human) lipoxygenase inhibition; Potency, µM (highest dose often 108 µM), without a hit: top-dose activity change, negative = inhibition, most hits filed as inhibitors; purified 12hLO, xylenol orange hydroperoxide absorbance; AID 1671190; P18054; actives 1.1% (n = 580,000); also: potency is read from the fitted curve at half-maximal effect
Target sequence (P18054 whole entry, looked up): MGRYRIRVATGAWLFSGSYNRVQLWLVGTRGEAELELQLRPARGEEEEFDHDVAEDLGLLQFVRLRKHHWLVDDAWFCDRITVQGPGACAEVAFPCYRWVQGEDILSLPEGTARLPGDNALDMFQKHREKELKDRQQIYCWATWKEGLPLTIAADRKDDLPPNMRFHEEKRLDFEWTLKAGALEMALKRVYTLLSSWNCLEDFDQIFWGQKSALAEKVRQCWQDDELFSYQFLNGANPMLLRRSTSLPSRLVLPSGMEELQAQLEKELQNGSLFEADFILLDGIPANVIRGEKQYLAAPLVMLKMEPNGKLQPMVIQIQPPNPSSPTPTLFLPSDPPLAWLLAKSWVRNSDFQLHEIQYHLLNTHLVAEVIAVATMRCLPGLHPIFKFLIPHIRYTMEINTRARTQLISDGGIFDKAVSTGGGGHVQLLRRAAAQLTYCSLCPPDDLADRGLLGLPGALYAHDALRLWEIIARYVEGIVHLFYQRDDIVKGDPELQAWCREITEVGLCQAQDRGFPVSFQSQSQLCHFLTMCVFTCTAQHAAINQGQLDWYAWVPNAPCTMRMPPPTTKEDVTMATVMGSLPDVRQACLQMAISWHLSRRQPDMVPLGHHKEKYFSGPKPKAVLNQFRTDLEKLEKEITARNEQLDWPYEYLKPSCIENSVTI
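Purified human 12hLO (150 nM final) in 25 mM Hepes, 0.01% Triton X-100, pH 7.0 was preincubated 15 min at room temperature with compound. Then 40 uM arachidonic acid was added, 30 min. Hydroperoxide was read by Fe-XO absorbance ratio 573/405 nm.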
HT1080-NT tox: kills 2HG-producing HT-1080-NT fibrosarcoma cells | HT-1080-NT fibrosarcoma viability, CellTiter-Glo ATP luminescence, 48 h | Potency, µM (titrated, usually from 46.1 µM), for inactives: at the highest dose activity, negative = less viability, usual class: cytotoxic | actives 1.6% (n = 360,000);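 also: NT is the 2HG producing partner of a matched IDH1 knockdown line; potency is read from the fitted curve at half-maximal effect; 0% = DMSO-treated cells and -100% = media-only wells without cells; nearly all actives have a fitted effect of over 55% in size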
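Compounds were tested in concentration-response format on HT-1080-NT cells for 48 hours at 37 degrees C. Cell viability came from CellTiter-Glo luminescence; curves were classified by r2, response magnitude and activity.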
TDP1 cell noCPT: qHTS for Inhibitors of human tyrosyl-DNA phosphodiesterase 1 (TDP1): qHTS in cells in absence of CPT; DT40 Tdp1-/- hTDP1 cells, no CPT, ATP luminescence, 48 h; Potency, µM (top dose mostly 46.2 µM), inactives show top-dose activity change, negative = growth inhibition, usual class: inhibitors; actives 15% (n = 420,000); AID 686978, 2013; also: potency is read from the fitted curve at half-maximal effect; nearly all actives have a fitted effect of over 55% in size
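Seeded 400 DT40-hTDP1 cells/well (vehicle DMSO, no 20 nM CPT); pinned compounds; ≥48 hr at 37 °C; CellTiter-Glo luminescence as viability measure.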
IL1B secr inh: inhibitors of inflammasome signaling (IL-1 beta secretion). activity change, % at 57.5 µM. actives 4.7% (n = 360,000). AID 743279. THP-1 LPS/ATP IL-1B secretion, AlphaLISA, 16 h; active compounds read low; in the data active = activity change below about -50%; inconclusive = mostly about -30% to -49%
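THP-1 cells pretreated 1 hr with compounds (up to 57.5 uM final), then stimulated with LPS (250 ng/mL final) plus ATP (1.25 mM final); secreted IL-1B measured by AlphaLISA after 16 hr, decreased signal indicating inhibition.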
DT40 TDP1 CPT: DT40-hTDP1 cell growth loss with CPT. Potency, µM (series often up to 46.2 µM), inactives show at the top dose activity change, negative = growth inhibition, most hits filed as inhibitors. chicken DT40 Tdp1-/-;hTDP1 cells + 20 nM CPT, ATP luminescence, 48 h. actives 12% (n = 420,000); also: potency is read from the fitted curve at half-maximal effect; nearly all actives have a fitted effect of over 55% in size
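Chicken DT40 Tdp1-/- cells complemented with human TDP1, 400 cells/well, exposed to compounds plus 20 nM camptothecin for at least 48 h at 37 C; viability read as ATP content by CellTiter-Glo luminescence.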
* hit, by the source's call; ? = inconclusive; · = no result given; [ ] = another dose, or the depositor's remark. Unless noted, calls follow the shape of the dose curve; as a rule, active = well fitted curve in the direction sought with a large enough effect; inconclusive = small, poorly fitted or top-dose-only effect, or another doubt; inactive = no such curve, though single readings can be large; an effect the other way counts as inactive or inconclusive. Unless noted, % is scaled to controls: 0 for no effect and ±100 for the full control effect.

SMILES	HT1080 IDH1KD tx	ALOX12 inh	HT1080-NT tox	TDP1 cell noCPT	IL1B secr inh	DT40 TDP1 CPT
CCC(C)NC(=O)Cc1csc2nc(C)c(-c3cc(C)n(-c4ccc(C)cc4C)n3)c(=O)n12 (configuration not stated)	·	10%	·	·	·	·
O=C(Nc1cccc(Cl)c1Cl)C1CC(=O)N(c2ccc(Br)cc2)C1 (configuration not stated)	?	-23%	?	-26%	-6	-16%
Cc1ccsc1/C=C/C1=Cc2c(sc(NC(=O)CSc3n[nH]c(N)n3)c2C#N)C(C)(C)C1	13µM*	?	22µM*	15µM*	-63*	23µM*
CCOC(=O)c1cnc(-n2nc(C)cc2C)nc1Nc1cccc(C(=O)O)c1	0%	?	0%	-22%	15	-10%
Cc1ccc(NC(=O)CN(C)C2CCCCC2)cc1Br	-18%	-4%	-19%	18µM*	-12	?
NS(=O)(=O)c1ccc(NC(=O)CN2CCCC2c2ccc(F)cc2)cc1 (configuration not stated)	·	-2%	·	·	·	·
CCOC(=O)c1c(-c2ccccc2)nc2c(C)cccn12	17%	-4%	8%	16µM*	11	15µM*
CN(C)CCN1C(=O)C2C(C(=O)Nc3cc(Cl)cc(Cl)c3)C3C=CC2(O3)C1C(=O)NC1CCCCC1 (configuration not stated)	-11%	8%	-18%	-2%	-68*	4%
O=[N+]([O-])c1cc(S(=O)(=O)N2CCCC2)ccc1NN=C1CCCCC1	9%	-11%	16%	-16%	-2	-15%
CS(=O)(=O)Cc1ccc(C(=O)Nc2ccc(F)c(F)c2)cc1	·	-24%	·	·	·	·
CCC1(CC)Cc2ccccc2-c2nc(CN3CCCC3)[nH]c(=O)c21	·	-10%	·	·	·	·
Cc1noc(C)c1S(=O)(=O)N1C[C@@H](F)C[C@H]1C(=O)N1CCCCC1	·	29%	·	·	·	·
CCN1CCN(c2ccc(S(=O)(=O)N3CCCCC3)cc2NC(=O)c2sccc2C)CC1	-3%	?	0%	23µM*	-26	?
CC(=O)Nc1ccc(/C(C)=N/Nc2nc(Nc3ccccc3)nc(N3CCOCC3)n2)cc1	?	-2%	?	7.3µM*	-25	5.2µM*
Cc1ccccc1CS(=O)(=O)c1nnc([C@H](Cc2ccccc2)NC(=O)OC(C)(C)C)o1	1.8µM*	7%	5µM*	2.1µM*	?	0.65µM*
CCCCNC(=O)CN1CCN(Cc2ccc3cc(OC)ccc3c2)CC1	-13%	?	-5%	18µM*	0	?
C[C@@H]1CN([C@@H](C)CO)S(=O)(=O)c2ccc(/C=C/c3ccccc3)cc2O[C@@H]1CN(C)Cc1ccc(C(=O)O)cc1	-14%	1%	-4%	21µM*	15	16µM*
O=C(CCN1C(=O)/C(=C/c2ccccc2Cl)SC1=S)NCCCN1CCOCC1	-9%	1%	3%	?	-9	?
CC(C)CNC(=O)CCSc1nc(-c2ccc3c(c2)OCO3)cc(C(F)(F)F)n1	·	-4%	·	·	·	·
Cc1nc2ccc(C(=O)NC(C)CCCC(C)C)cc2nc1C (configuration not stated)	·	-13%	·	·	·	·
COc1ccc(N2CCN(C(=O)C3CCC(Cn4c(=S)[nH]c5ccccc5c4=O)CC3)CC2)cc1 (configuration not stated)	-2%	-2%	11%	23µM*	-8	15µM*
Cc1ccc(CN(C(=O)c2cc(=O)c3cc(C)cc(C)c3o2)C2CCS(=O)(=O)C2)cc1 (configuration not stated)	-1%	?	-4%	18µM*	-16	?
O=C(Nc1cccc(C(=O)N2CCCc3ccccc32)c1)c1ccccc1	23µM*	0%	?	21µM*	6	?
CCCCS(=O)(=O)c1nc(-c2ccc(Br)cc2)cc(-c2ccccc2)c1C#N	·	-10%	·	2.6µM*	·	3.7µM*
CC(C)NC(=S)NN=C1CCC(c2ccccc2)CC1 (configuration not stated)	12%	?	7%	16µM*	10	?
SMILES	HT1080 IDH1KD tx	ALOX12 inh	HT1080-NT tox	TDP1 cell noCPT	IL1B secr inh	DT40 TDP1 CPT
Fc1ccc(-c2nc3ccc(Br)cn3c2Cc2ccccc2)cc1	-4%	?	-1%	?	28	?
CC1c2cc3c(cc2CCN1C(=O)c1ccc(Cl)cc1)OCCCO3 (configuration not stated)	?	11%	?	13µM*	-59*	16µM*
Cc1[nH]c2ccccc2c1SCc1nnc(SCc2ccccc2)n1C	?	81%	-15%	?	-57*	-15%
CCCCN1CCCC1C(=O)Nc1c(C)cc(C)cc1C (configuration not stated)	·	-8%[22.9 µM]	·	?	·	?
COc1ccc(CN(C)Cc2cc(=O)n3[nH]c(-c4cccc(C)c4)cc3n2)cc1	·	1%	·	·	·	·
CC1=Nc2cc(C(=O)NCCCN3CCN(C)CC3)ccc2Sc2ccc(C)cc21	-13%	-2%	-24%	18µM*	-2	?
COc1ccc(CC(N)c2csc(Nc3cc(NCCCO)ncn3)n2)cc1 (configuration not stated)	?	1%	-20%	?	-57*	?
Cc1ccc(-c2cc(C(=O)N3CCN(c4ncccn4)CC3)c3ccccc3n2)cc1	?	?	?	16µM*	-17	?
COc1cc(Cl)c(C)cc1-n1cc(C(=O)c2cc(Cl)ccc2O)cc(C#N)c1=O	·	-2%	·	·	·	·
CCOC(=O)C1CCN(Cc2nc3ccccc3c(=O)n2-c2ccc(OCC)cc2)CC1	11%	-2%	1%[9.24 µM]	?	-19	?
CC1CCCCN1CCNC(=O)CCc1nc2ccccc2[nH]1 (configuration not stated)	·	19%	·	·	·	·
O=C(Nc1nc2ccccc2[nH]1)c1ccc(F)cc1	?	5%	0%[9.24 µM]	?	-15	-29%
[O-][n+]1c2ccccc2cc2ccccc21	-1%	3%	-2%	9.2µM*	-12	?
CCC(CNC(=O)c1c(C)nn(-c2ccccc2)c1Cl)c1ccccc1 (configuration not stated)	3%	-7%	7%	21µM*	-82*	23µM*
CC(C)(C)NC(=O)c1oc2ccccc2c1COc1ccccc1	-2%	-17%	7%	13µM*	12	?
Cc1cc(C#N)c(C)n1-c1cc(S(=O)(=O)N2CCOCC2)ccc1N1CCCC1	-5%	?	-2%	15µM*	-9	16µM*
O=C(c1ccc(F)cc1)C1CCN(CCn2c(=S)[nH]c3ccccc3c2=O)CC1	·	231%	·	15µM*	·	?
CC(C)c1ccc(S(=O)(=O)N2CCN(C(=O)CSc3nnnn3C3CCCC3)CC2)cc1	·	-20%	·	·	·	·
COc1cccc(/C=N/n2c(C3CCCCC3)n[nH]c2=S)c1O	7%	20µM*	-9%	14%	20	1%
